The record followed here is PubChem BioAssay (NCI).

SMILES strings stand for the structures. Compounds without any hit were thinned out: in the full panel of roughly 83,000, 20% have a hit.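 Results are percent growth after 48 hours of single-concentration exposure. 100 means growth as in untreated cells, lower positive values show inhibition; negative values down to -100 show cell death.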 A number with no mark means an inactive call. Calls of active or inactive are those of the source. How the source made its calls: active means growth percent below 10; inactive means the rest.

The test system of the assay is DU-145 prostate. In words: NCI-60 one-dose screen, 48 h (100 = growth as untreated, 0 = no growth, -100 = all killed). The note with it: 10 µM unless noted.
`CNC(=O)c1cc(Oc2ccc3nc(NC(=O)Nc4ccc(CN5CCOCC5)c(C(F)(F)F)c4)sc3c2)ccn1`: the growth is 31.5%. With `Cc1cc(N/N=C/c2nc(-c3ccc(Cl)cc3)oc2C)c2cc(Br)ccc2n1` the figure was 31.9%; with `COc1cc(-c2cc(-c3nc4ccc(Cl)cc4[nH]3)[nH]n2)cc(OC)c1OC`, 57.8%. Turning to `COc1ccc(-c2cc(-c3cccnc3)nc3sc4c(=O)n(-c5ccc(C)cc5)cnc4c23)cc1OC`, the growth is 101%. As for `CN(C)c1ccc(/C=C\C2=[N+](C)c3ccccc3C2(C)C)cc1`, the figure is 16.3%; as for `COc1ccc(-c2cc(-c3cccnc3)nc3sc4c(=O)n(-c5ccc(C)cc5)nnc4c23)cc1OC`, 107%.

Regarding `COc1ccc(C/C(C)=C(\c2ccc(Cl)cc2)c2ccc(OCCN3CCCCCC3)cc2)cc1`, the growth was 106%. For the molecule `O=C1C=CC(=O)N1c1ccc(Cc2ccc(N3C(=O)C=CC3=O)cc2)cc1`, the growth is 111%.

For `CN1CCN(Cc2ccc(NC(=O)c3[nH]ncc3Nc3ncnc4[nH]ccc34)cc2)CC1`, the growth is 3.78% (active).

Regarding `O=C(Nc1ccc(Oc2ccc(F)cc2)c(Cl)c1)c1cccnc1`, the growth was 87%.

Regarding `OC(c1cccc(C(F)(F)F)c1)c1cnccc1NC1CCCCCC1` (stereo not drawn), the growth is 71.6%. Consider `NS(=O)(=O)c1ccc(Nc2nc3n[nH]c(Nc4ccccc4)c3c(=O)[nH]2)cc1`, for which the growth was 102%. Turning to `O=C1/C(=C/c2ccccc2)CN(CCC(=O)N2C/C(=C\c3ccccc3)C(=O)/C(=C/c3ccccc3)C2)C/C1=C\c1ccccc1`, the growth is 87.6%.

For `CN1CCN(Cc2ccc(NC(=O)c3[nH]ncc3Nc3ncnc4c3CCC4)cc2)CC1`, the growth was 5.56% (active).

`O=C1C(=O)N(CCCCn2cc(CO)nn2)c2ccccc21`: the growth was 108%. Turning to `Cc1cc(Nc2nc(N3CCN(C)CC3)nc3ccccc23)n[nH]1`, the growth is 88%.

`CC(=O)C1=C(O)C=C2Oc3c(C(=O)/C=C/c4cc(Cl)cc(Cl)c4)c(O)c(C)c(O)c3[C@]2(C)C1=O`: the growth is -3.76% (active). Consider `O=C(Nc1ccc(CN2CCOCC2)cc1)c1[nH]ncc1Nc1ncnc2sccc12`, for which the growth is 5.47% (active).

For the molecule `COc1cc(-c2c3sc(=O)[nH]c3nc3c2c(=O)[nH]n3C(C)C)cc2c1OCO2`, the growth is 119%. Consider `O=C1/C(=C/c2ccc(Cl)c(Cl)c2)CN(C(=O)CCN2CCC(=NO)CC2)C/C1=C\c1ccc(Cl)c(Cl)c1`, for which the growth was -82.8% (active). With `CCN(CC)CCCC(C)Nc1ccnc2c(OC)cccc12` (stereo not drawn) the figure was 120%. Turning to `COc1ccc(-c2cn3c(-c4ccc(OC)cc4)cnc3c(Oc3ccc4c(C)cc(=O)oc4c3)n2)cc1`, the growth was 29.5%. Consider `CN1CCN(Cc2ccc(NC(=O)c3[nH]ncc3Nc3ncnc4sccc34)cc2)CC1`, for which the growth is 7.12% (active). `O=C([C@@H](COCc1ccccc1)N1C(=O)[C@@H](N2C(=O)OC[C@@H]2c2ccccc2)[C@H]1/C=C/c1ccccc1)N1CCC(CCN2CCCCC2)CC1`: the growth was 100%. As for `OCCNCCNc1c2ccccc2nc2ccccc12`, the growth is 88.3%. For `CC[C@H](Nc1ncnc(N)c1C(N)=O)c1nc2cccc(NCc3ccc(C(=O)NO)cc3)c2c(=O)n1-c1ccccc1`, the growth is 97.6%. As to `CCCCCCCCCc1cc(CN2CCCCC2)c(O)c(CN2CCCCC2)c1`, the growth is 66.4%. As for `CN1CCN(Cc2ccc(NC(=O)c3cncc(C#Cc4cnc(N)c5cccnc45)c3)cc2C(F)(F)F)CC1`, the figure is 24.6%. As for `C=C1CC2(OC1=O)C(=O)N(CCCCCCCCCCCCN1C(=O)C3(CC(=C)C(=O)O3)c3ccccc31)c1ccccc12` (stereo not drawn), the growth was 98.7%.

As for `Cn1c2ccccc2c2c3c(c4c5ccccc5[nH]c4c21)C(=O)N(N)C3=O`, the growth is 57.4%. As for `Cn1c2ccccc2c2c3c(c4c5ccccc5n(CCCCCC#N)c4c21)C(=O)N(O)C3=O`, the growth was 16.3%. For the molecule `COC(/C=C/c1ccc([N+](=O)[O-])cc1)OC`, the growth is 119%. With `O=C(CNC1C2CC3CC(C2)CC1C3)Sc1nnc2sc3ccccc3n12` (stereo not drawn), the growth was 110%. As for `C=CC[N+]1(CC)CCN=C1CCCCCCCCCCCCCCCCC` (stereo not drawn), the figure is -100% (active). On to `CN1CCN(Cc2ccc(NC(=O)c3[nH]ncc3Nc3ccnc4ccsc34)cc2)CC1`, for which the growth was 14.7%. `CN1/C(=C\C=C\C2=[N+](C)c3ccccc3C2(C)C)C(C)(C)c2ccccc21`: the growth was 25.2%.

On to `CS(=O)(=O)c1ccc(-c2cnc3ccc(-c4cccc(S(C)(=O)=O)c4)nn23)cc1`, for which the growth is 27.9%. With `COc1ccc(C/C(C)=C(\c2ccc(OCCN3CCCCCC3)cc2)c2ccc(OC(=O)C3CCCCC3)cc2)cc1`, the growth is 72.4%.
